Data: PubChem BioAssay (EPA / NIEHS)
Active and inactive are the calls of the source. How the source made its calls: active means hit-call score of the fitted dose curve at least 0.9, where 1 is the maximum; inactive means score below 0.9.

Each compound was assayed against X-box-binding protein 1 (Homo sapiens) (UniProt P17861) (assay: ATG_Xbp1_CIS: Attagene CIS-FACTORIAL HepG2 Assay for human X-box Binding Protein 1 (XBP1) (AID 2282972)). Settings: HepG2 XBP1 cis-element reporter, Attagene multiplex; actives raise or lower the signal.
Chain of X-box-binding protein 1 (Homo sapiens) (P17861 whole entry, looked up): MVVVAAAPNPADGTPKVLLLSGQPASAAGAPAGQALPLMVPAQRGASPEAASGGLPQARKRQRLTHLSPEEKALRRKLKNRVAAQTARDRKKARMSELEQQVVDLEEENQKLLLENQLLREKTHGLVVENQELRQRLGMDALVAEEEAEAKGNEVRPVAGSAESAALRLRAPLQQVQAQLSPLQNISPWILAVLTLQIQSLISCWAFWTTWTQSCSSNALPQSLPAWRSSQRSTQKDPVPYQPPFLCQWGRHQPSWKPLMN
Description: ATG_CIS is a cell-based, multiplexed-readout assay that uses HepG2, a human liver cell line, with measurements taken at 24 hours after chemical dosing in a 24-well plate.ATG_Xbp1_CIS is one of 52 assay component(s) measured or calculated from the ATG_CIS assay. It is designed to make measurements of mRNA induction, a form of inducible reporter, as detected with fluorescence intensity signals by Reverse transcription polymerase chain reaction (RT-PCR) and Capillary electrophoresis technology.Data from the assay component ATG_Xbp1_CIS was analyzed into 1 assay endpoint. This assay endpoint, ATG_Xbp1_CIS, was analyzed with bidirectional fitting relative to DMSO as the negative control and baseline of activity. Using a type of inducible reporter, measures of mRNA for gain or loss-of-signal activity can be used to understand the reporter gene at the transcription factor-level as they relate to the gene XBP1. Furthermore, this assay endpoint can be referred to as a primary readout, because this assay has produced multiple assay endpoints where this one serves a reporter gene function. To generalize the intended target to other relatable targets, this assay endpoint is annotated to the dna binding intended target family, where the subfamily is basic leucine zipper.
Human liver HepG2 cells are transiently transfected with multiple reporter transcription units (MRTUs) in 6-well plates using FuGene 6 reagent (Roche; 3 ml FuGene/1 mg DNA). The MRTU constructs are regulated by a cis-regulating element (promoter). […] A major difference between the CIS and TRANS system is that in CIS activities of endogenous TFs are measured, whereas the TRANS assay evaluates changes in activities of exogenous, chimeric NR-Gal4 proteins. […] At the end of 24 hour incubation, total RNA was isolated using TriZol reagent (Invitrogen). The isolated RNA is then reverse-transcribed using oligo(dT) primer and Mo-MLV reverse transcriptase (Invitrogen) with DNAse I (Ambion) treatment for 30 min. The one-tenth of the produced cDNA was amplified by PCR using Taq DNA polymerase (Invitrogen) and two reporter sequence-specific primers. The PCR products were fluorescently labeled by primer extension with 6-arboxyfluorescein (6-FAM) 5'-labeled reporter sequence-specific primer (2 min at 95 C, 20 s at 68 C and 10 min at 72 C) and these products were digested with 5U of HpaI (New England Biolabs) for 2h at 37 C. The fragments were purified using Qiaquick PCR columns (Qiagen), analyzed on an ABI 3130xL genetic analyzer (Applied Biosystems) with peak positions identified by using a set of X-rhodamine (ROX)-labeled MapMarker1000 molecular weight standards (BioVentures). The raw capillary electrophoresis data was processed using Attagraph software (Attagene).

Row | Structure (SMILES) | outcome | AC50
1 | Cc1ccc(S(=O)(=O)O)cc1C | inactive | 
2 | O=C(O)c1cc(N=Nc2ccc(S(=O)(=O)Nc3ccccn3)cc2)ccc1O | inactive | 
3 | CCCCCCCCCCCCc1ccccc1 | inactive | 
4 | CCOCCO | inactive | 
5 | CC(=O)c1ccc2c(c1)[C@H](NC(=O)c1ccc(F)cc1)[C@@H](O)C(C)(C)O2 | inactive | 
6 | CC/C(=C\C(=N/O)C(N)=O)C(C)[N+](=O)[O-] (stereo not given) | inactive | 
7 | Cc1[nH]cnc1C[C@H]1CCc2c(C)c3ccccc3n2C1=O |  | 20.4 µM (active)
8 | COc1cccc(-c2ccc(/C=C\CN3CCCCCC3)cc2Cl)c1 | inactive | 
9 | CCCN(C1CCN(C(=O)C2CCNCC2)CC1)[C@@H]1CCc2ccc(OC)cc2C1 |  | 153 µM (active)
10 | CCCCCCCCCCCCCCCO | inactive | 
11 | CC(C)CCCCCCOC(=O)c1ccc(C(=O)OCCCCCCC(C)C)c(C(=O)OCCCCCCC(C)C)c1 | inactive | 
12 | COCCOc1cc2cc(C(=O)NC3CCN(C(C)C)CC3)n(CC(=O)Nc3ccc(Cl)cn3)c2cn1 |  | 100 µM (active)
13 | COC(=O)CC(=O)OC | inactive | 
14 | COCCOCCOCCOC | inactive | 
15 | CCOCCOCCOCCO | inactive | 
16 | C1=CCCC=CCCC=CCC1 | inactive | 
17 | CC[C@H]1CC[C@H](NCc2cc3c(cc2OC)[C@H]2C[C@H]2C(=O)N3C)[C@H](c2ccccc2)N1 |  | 96.6 µM (active)
18 | O=C(OC[C@H]1O[C@@H](OC(=O)c2cc(O)c(O)c(OC(=O)c3cc(O)c(O)c(O)c3)c2)[C@H](OC(=O)c2cc(O)c(O)c(OC(=O)c3cc(O)c(O)c(O)c3)c2)[C@@H](OC(=O)c2cc(O)c(O)c(OC(=O)c3cc(O)c(O)c(O)c3)c2)[C@@H]1OC(=O)c1cc(O)c(O)c(OC(=O)c2cc(O)c(O)c(O)c2)c1)c1cc(O)c(O)c(OC(=O)c2cc(O)c(O)c(O)c2)c1 | inactive | 
19 | O=C(O)c1cccc(Oc2ccccc2)c1 | inactive | 
20 | Cc1ccc(C)c(O)c1 | inactive | 

Row | Structure (SMILES) | outcome | AC50
21 | O=C1CCCCCN1 | inactive | 
22 | CNCc1ccc(NC(=O)c2c[nH]c3c2C(=O)CCC3)cc1 | inactive | 
23 | O=C1OC(=O)C2C3C=CC(C3)C12 (stereo not given) | inactive | 
24 | Clc1nc(Cl)c(Cl)c(Cl)c1Cl | inactive | 
25 | CC(C)c1cccc(C(C)C)c1N1C(=O)c2ccc(O)cc2C1=O |  | 100 µM (active)
26 | Nc1cccc(N)c1 | inactive | 
27 | C=CCCCCCCCCC(=O)O | inactive | 
28 | O=C(O)CC(O)C(=O)O (stereo not given) | inactive | 
29 | Fc1ccccc1[C@@H](F)COC1CCC(Nc2ncnc3[nH]ncc23)CC1 (stereo not given in full) | inactive | 
30 | CCOc1cccc(-n2cc(C(=O)N3CCN(c4cc(C(=O)O)c5ccccc5c4)CC3)nc2-c2ccc(C)cc2)c1 | inactive | 
31 | C[C@](N)(Cc1ccc(O)c(O)c1)C(=O)O | inactive | 
32 | CC(O)CN(CCN(CC(C)O)CC(C)O)CC(C)O (stereo not given) | inactive | 
33 | COC(=O)c1ccccc1O | inactive | 
34 | COc1ccc(-n2nc(C(F)F)cc2-c2ccc(S(C)=O)cc2)cc1 (stereo not given) | inactive | 
35 | CC1(C)C(=O)N(Br)C(=O)N1Br | inactive | 
36 | Cn1c(=O)c2c(ncn2C)n(C)c1=O | inactive | 
37 | O=c1[nH]c2ccc(S(=O)CCN3CCC(Cc4ccc(F)cc4)CC3)cc2o1 (stereo not given) |  | 71.1 µM (active)
38 | O=C(O)c1cccc(N(Cc2cccnc2)c2ccc(OC(F)F)c(OC(F)F)c2)c1 | inactive | 
39 | CCOC(=O)COc1ccc2c(c1)CC(NCC(O)c1cccc(Cl)c1)CC2 (stereo not given) | inactive | 
40 | CCOC(=O)CC(CC(=O)OCC)(OC(C)=O)C(=O)OCC | inactive | 
